# Assay outcomes deposited in PubChem by National Center for Advancing Translational Sciences (NCATS).
# This is a sample that favours compounds with a hit; in the whole collection about 19% have one here.
# IL1B secr inh: inhibitors of inflammasome signaling (IL-1 beta secretion) | THP-1 LPS/ATP IL-1B secretion, AlphaLISA, 16 h; stronger effect = lower value | activity change, % at 57.5 µM | hit rate 4.7% among 360,000 | AID 743279; in the data active = activity change below about -50%; inconclusive = mostly about -30% to -49%
#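 THP-1 cells pretreated 1 hr with compounds (up to 57.5 uM final), then stimulated with LPS (250 ng/mL final) plus ATP (1.25 mM final); secreted IL-1B measured by AlphaLISA after 16 hr, decreased signal indicating inhibition.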
# ELG1 repair inh: inhibitors of ELG1-dependent DNA repair in HEK293T cells; Potency, µM (series often up to 46.1 µM), most hits filed as inhibitors; hit rate 2.3% among 330,000; HEK293T ELG1-luciferase reporter, luminescence, 16 h; DNA damage induced by 5-fluorouridine; also: nearly all actives have a fitted effect of over 55% in size
#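 Quantitative HTS, concentration-response format. 2,000 cells/well co-treated with 5-fluorouridine and compound, 16 hr in 5% CO2 at 37 °C; ONE-Glo luminescence read after 30 min.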
# DT40 TDP1 no CPT: qHTS for Inhibitors of human tyrosyl-DNA phosphodiesterase 1 (TDP1): qHTS in cells in absence of CPT; hit rate 15% among 420,000; AID 686978, 2013; DT40 Tdp1-/- hTDP1 cells, no CPT, ATP luminescence, 48 h; Potency, µM (doses to about 46.2 µM), actives largely listed as inhibitors; also: nearly all actives have a fitted effect of over 55% in size
#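 Readout: luminescence from CellTiter-Glo after 30 min in the dark at RT. Cells: DT40 Tdp1-/- with stable hTDP1, 400/well. Exposure: compounds alone, ≥48 hr, 37 °C.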
# DT40 TDP1 CPT: growth inhibition of DT40 Tdp1-/-;hTDP1 cells with camptothecin (screen for TDP1 inhibitors). chicken DT40 Tdp1-/-;hTDP1 cells + 20 nM CPT, ATP luminescence, 48 h. Potency, µM (top dose mostly 46.2 µM), actives largely listed as inhibitors. hit rate 12% among 420,000. AID 686979; also: nearly all actives have a fitted effect of over 55% in size
#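 Chicken DT40 Tdp1-/- cells complemented with human TDP1, 400 cells/well, exposed to compounds plus 20 nM camptothecin for at least 48 h at 37 C; viability read as ATP content by CellTiter-Glo luminescence.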
# Giardia kill: kills Giardia lamblia. hit rate 0.15% among 340,000. Giardia lamblia trophozoite viability. AID 540267. activity change, % at 7.66 µM, hits read low; in the data active = activity change below about -80%; inconclusive = between about -30% and that limit;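 also: parasites exposed to compound for two days anaerobically before the ATP read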
#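 Media and compound were dispensed first, then trophozoites at 100 cells/well; plates sat 48 hrs at 37 deg C without oxygen before ATP luminescence reagent was added and read after 15-30 min at room temperature.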
# TDP1 block: inhibitors of human tyrosyl-DNA phosphodiesterase TDP1; Q9NUW8; recombinant TDP1, AlphaScreen DNA substrate cleavage; Potency, µM (doses to about 130 µM), most hits filed as inhibitors; hit rate 0.28% among 350,000; AID 485290; also: nearly all actives have a fitted effect of over 40% in size
# Target sequence (Q9NUW8 whole entry, looked up): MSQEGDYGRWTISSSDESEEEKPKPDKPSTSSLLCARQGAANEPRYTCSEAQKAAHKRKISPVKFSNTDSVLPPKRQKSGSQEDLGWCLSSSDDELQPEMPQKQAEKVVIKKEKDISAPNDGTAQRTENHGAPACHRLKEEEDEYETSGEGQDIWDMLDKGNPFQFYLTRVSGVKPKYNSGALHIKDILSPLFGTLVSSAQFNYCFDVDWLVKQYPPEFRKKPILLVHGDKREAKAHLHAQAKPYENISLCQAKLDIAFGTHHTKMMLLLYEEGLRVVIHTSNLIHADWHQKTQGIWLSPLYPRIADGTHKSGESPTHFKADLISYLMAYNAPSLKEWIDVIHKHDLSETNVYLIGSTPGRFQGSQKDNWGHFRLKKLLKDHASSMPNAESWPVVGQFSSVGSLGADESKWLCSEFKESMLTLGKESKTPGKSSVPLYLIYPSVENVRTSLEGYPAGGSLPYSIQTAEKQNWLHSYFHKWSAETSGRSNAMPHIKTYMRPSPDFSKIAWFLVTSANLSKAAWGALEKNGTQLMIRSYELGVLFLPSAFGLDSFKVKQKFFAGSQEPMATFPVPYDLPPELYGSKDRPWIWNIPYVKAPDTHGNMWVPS
#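 Recombinant human Tdp1 (E. coli-expressed, 1 nM final) preincubated with compounds 15 min at room temperature, then 5'-biotin/3'-phosphotyrosine-FITC DNA substrate (15 nM final) added for 5 min. AlphaScreen beads (10 ug/ml final) added 10 min; cleavage lowers signal.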
# Numbers stand for hits; i = inactive; ? = inconclusive; nt = no result shown; [ ] = remark or other dose. Unless noted, calls follow the shape of the dose curve; as a rule, active = well fitted curve in the direction sought with a large enough effect; inconclusive = small, poorly fitted or top-dose-only effect, or another doubt; inactive = no such curve, though single readings can be large; an effect the other way counts as inactive or inconclusive.
SMILES,IL1B secr inh,ELG1 repair inh,DT40 TDP1 no CPT,DT40 TDP1 CPT,Giardia kill,TDP1 block
Cc1ccc(C(=O)Nc2ccc(Cl)cc2C)c(Cl)c1,i,?,?,i,i,i
COc1cccc(C=O)c1OCCCOc1cccc2cccnc12,i,?,21µM,?,i,i
CCOC(=O)c1cccc(NS(=O)(=O)c2cc3c(cc2C)NC(=O)CO3)c1,nt,nt,18.4µM,18.4µM,nt,i
N#Cc1c(N)nc2c3c(sc(=N)c2c1N)NC(=O)CC3c1ccccc1 (stereo not given),?,i,?,i,i,i
O=C(CCNC(=O)C1CCN(S(=O)(=O)c2ccccc2)CC1)NCc1ccc(Cl)cc1Cl,i,i,?,21µM,i,i
COc1cc(C)ccc1OCc1cc(C(=O)N(Cc2nccn2C)C(C)C)no1,i,?,i,i,i,i
Nc1ccccc1C(=O)Nc1cccc(C(=O)O)c1,i,i,i,i,i,i
Cc1ccc(SCC(=O)Nc2ccc3oc(-c4ccc(F)cc4)nc3c2)cc1,nt,nt,?,?,nt,i
Cc1cc(NC(=O)CCC(=O)N(Cc2ccco2)C(C(=O)NC2CCCC2)c2ccccc2F)no1 (stereo not given),i,i,?,i,i,nt
CN1CCN(c2ccc(S(=O)(=O)N3CCCCC3)cc2NC(=O)Cc2ccc(Cl)cc2)CC1,i,i,23µM,?,i,i
COc1cccc(NC(=O)CCSc2nc(-c3ccco3)cc(C(F)(F)F)n2)c1,nt,nt,?,?,nt,i
O=C(O)Cc1c(C(=O)O)[nH]c2ccc(C(=O)O)cc12,i,i,i,i,i,i
COc1ccc(CCC(=O)NCCS(=O)(=O)N2CCN(c3ccccc3OC)CC2)cc1,i,?,18µM,21µM,i,i
Oc1ccc2ccccc2c1C=NNc1ccccn1,i,nt,4.61µM,3.26µM,i,nt
CN1CCc2c(sc3nc(SCC(N)=O)n(-c4ccccc4)c(=O)c23)C1,i,i,i,i,i,i
CCCCN(CC)CCNC(=S)Nc1ccc2nc(N3CCN(C)CC3)cc(C)c2c1,-55,i,18µM,?,i,nt
COc1ccc(N(C(=O)c2ccco2)C(C(=O)NC2CCCC2)c2ccc(N(C)C)cc2)cc1OC (stereo not given),i,i,i,i,i,i
Fc1ccc(-c2nnc(SCc3cccnc3)o2)cc1,i,?,i,i,i,i
Cc1ccc(NC(=O)Nc2ccc3nc(N4CCN(C)CC4)cc(C)c3c2)cc1C,nt,nt,4.6µM,12µM,nt,i
COc1cc(Br)c(C(=O)c2nccc3cc(OC)c(OC)cc23)cc1OC,i,i,18µM,23µM,i,i
O=C(COc1ccc(C(=S)N2CCOCC2)cc1)N1CCOCC1,i,i,i,i,i,i
COC(=O)c1c(NC(=O)c2cc(=O)c3ccc(C)c(C)c3o2)sc2c1CCCC2,nt,nt,i,i,nt,i
CSCCC(NS(=O)(=O)c1ccc2c(c1)OCCO2)C(=O)N(C)Cc1ccccc1F (stereo not given),i,16µM,21µM,?,?,i
Cc1[nH]n(-c2ccccc2)c(=O)c1/C=C1/C=c2ccccc2=N1,i,?,21µM,?,i,i
CN1CCN(S(=O)(=O)c2cccc(C(=O)N(C)Cc3c(F)cccc3Cl)c2)CC1,i,i,?,?,i,i
SMILES,IL1B secr inh,ELG1 repair inh,DT40 TDP1 no CPT,DT40 TDP1 CPT,Giardia kill,TDP1 block
COc1cccc2sc3cc(NCCCN4CCOCC4)ccc3c(=O)c12,-60,i,?,?,i,i
COc1ccc(-c2oc3c(c2C#CC2(O)CCCCC2)C(OC)CCC3)cc1 (stereo not given),?,nt,i,?,nt,nt
COc1ccc(-c2c(C#N)c(N)nc3c2c(=O)n(C)c(=O)n3C)cc1,i,?,13µM,?,i,i
Cc1ccccc1NC(=O)CSc1nc(O)cc(=O)n1C,i,i,i,i,i,nt
O=C1OC(Sc2ccccc2)(c2ccccc2)c2ccccc21 (stereo not given),i,nt,?,i,i,nt
CCCCOc1ccc(-c2cc(C(=O)NNC(=S)NCC)c3ccccc3n2)cc1,?,?,20.6µM,23.1µM,?,i
CCOc1ccccc1NC(=O)COC(=O)/C=C/c1cccs1,i,?,18µM,i,i,i
Cc1onc(-c2ccccc2Cl)c1C(=O)NC1C(=O)N2C1SC(C)(C)C2C(=O)O (stereo not given),nt,nt,i,i,nt,i
O=C(Oc1ccccc1)N1CCC2(CCCN(c3ncccn3)C2)CC1,nt,nt,18.4µM,i,nt,nt
CC1=C(C(=O)Nc2ccc(C)cc2C)C(c2cccs2)n2nc(SCc3ccccc3Cl)nc2N1 (stereo not given),nt,nt,6.5µM,10µM,nt,i
O=C(NCc1ccccc1CN1CCCC1)c1cccc(S(=O)(=O)N2CCOCC2)c1,i,i,i,i,i,i
CN(C(=O)c1ccccc1[N+](=O)[O-])c1ccccc1C(=O)NCc1ccccc1,i,i,i,i,i,i
COc1ccc(C(N)c2nccc3cc(OC)c(OC)cc23)cc1OC (stereo not given),-83,?,?,?,i,nt
CCC(=O)N1CCc2cc(OC)c(OC)cc2C1COc1ccc2c(C)cc(=O)oc2c1 (stereo not given),nt,nt,i,i,nt,i
CCc1ccccc1N(C)S(=O)(=O)c1ccc2[nH]cc(C(=O)N3CCc4ccccc43)c(=O)c2c1,i,?,18µM,?,i,i
O=C(c1ccc(=O)[nH]c1)N1CCN(S(=O)(=O)c2ccccc2)CC1,i,i,i,i,i,i
C#C[C@@]1(OC(C)=O)CC[C@@H]2[C@@H]3CCC4=C[C@@H](OC(C)=O)CC[C@H]4[C@H]3CC[C@]21C,nt,nt,nt,nt,nt,i[21 µM]
O=c1cc(CN2CCN(c3ccc(Cl)c(Cl)c3)CC2)c2ccccc2o1,i,nt,15µM,i,nt,nt
Cc1cc(=O)[nH]c(N/N=C/c2ccc(F)cc2)n1,i,?,i,i,i,nt
COc1ccc(OC2CCN(S(=O)(=O)c3ccc(OC)cc3)CC2)cc1,i,15µM,?,?,i,i
Cc1ccc(C)c(OCCn2cc(/C=C(/C#N)C(=O)NCC3CCCO3)c3ccccc32)c1 (stereo not given),i,15µM,?,16µM,i,i
COc1ccc(C)cc1S(=O)(=O)N(C)CC(=O)N1CCCC1,i,?,i,i,i,nt
CC(C)(C)NS(=O)(=O)c1ccc(OCC(=O)NCc2ccco2)cc1,i,i,i,i,i,i
O=C(Cc1ccc(Cl)cc1Cl)Nc1cccc(S(=O)(=O)Nc2ccccc2F)c1,-101.6,i,23.1µM,14.6µM,i,i
